ALR H2O2 inh: blocks human ALR sulfhydryl oxidase activity | P55789 | purified ALR, DTT oxidation, H2O2 HRP-luminol luminescence | inhibition, % (test concentration not listed) | hit rate 3.8% among 290,000 | AID 485317;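 active = mean replicate inhibition above about 79%, with every replicate also reaching it, limit read from the data; inconclusive = only one of the two criteria met; inactive = mean below limit and not every replicate reaching it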
Target sequence (P55789 whole entry, looked up): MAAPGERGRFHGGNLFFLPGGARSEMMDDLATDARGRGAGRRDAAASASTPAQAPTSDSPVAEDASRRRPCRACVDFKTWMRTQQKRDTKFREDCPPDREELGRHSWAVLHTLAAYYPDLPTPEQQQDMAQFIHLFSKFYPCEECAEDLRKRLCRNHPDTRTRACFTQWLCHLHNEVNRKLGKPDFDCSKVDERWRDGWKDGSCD
HDAC3 inhib: human HDAC3 inhibition; O15379; recombinant HDAC3, fluorogenic peptide/trypsin coupled, fluorescence; inhibition, % at 8.3 µM; hit rate 0.15% among 320,000; AID 2718; in the data active = inhibition above about 26%, passing the limit was not always enough; inconclusive = no clear call, values can overlap the other calls
Efflux pump mplx: antifungal efflux pump inhibition, Nile Red retention; hit rate 0.44% among 330,000; S. cerevisiae Candida pump triplex; inhibition, % at 10 µM;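 active = plate passing quality check with inhibition over a set limit, or well fluorescence over plate mean plus 4 SD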;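 also: Nile Red retained in pooled yeast measured as flow cytometry median fluorescence; 0% = buffer negative control and 100% = Enniatin B positive control; higher means more Nile Red kept so more efflux inhibition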
GRK2 aptamer HTS: blocks RNA aptamer binding to human GRK2. P25098. bead flow cytometry, FAM-aptamer displacement from GRK2. inhibition of aptamer binding, % at 10 µM. hit rate 0.59% among 330,000;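 active = inhibition of aptamer binding above 40%, roughly 3 SD of noise, on plates passing a quality check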;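 also: median bead fluorescence of bound FAM aptamer so fluorescent compounds give negative values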
Rtt109 HAT inh: blocks Candida albicans Rtt109/Vps75 acetyltransferase activity; purified Rtt109/Vps75, ThioGlo CoA-SH fluorescence, 4 h; AID 540336; inhibition, % at 34.9 µM; hit rate 0.16% among 330,000;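 active = inhibition of at least 50% in every replicate; inconclusive = best replicate reaches 50% inhibition but some replicates fall short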
Rce1 inh: yeast Ras-converting enzyme inhibition | Q03530 | yeast membranes, quenched prenylated peptide cleavage fluorescence | calls only | hit rate 0.27% among 290,000 | AID 2563;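 active = fall in fluorescence gain of 50% or more versus controls, with final raw signal at or below 3038400; inconclusive = same 50% fall but final raw signal above 3038400; inactive = fall in fluorescence gain under 50%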;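 also: plate controls were neutral control wells for no effect and wells lacking membranes for full effect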
Target sequence (Q03530 whole entry, looked up): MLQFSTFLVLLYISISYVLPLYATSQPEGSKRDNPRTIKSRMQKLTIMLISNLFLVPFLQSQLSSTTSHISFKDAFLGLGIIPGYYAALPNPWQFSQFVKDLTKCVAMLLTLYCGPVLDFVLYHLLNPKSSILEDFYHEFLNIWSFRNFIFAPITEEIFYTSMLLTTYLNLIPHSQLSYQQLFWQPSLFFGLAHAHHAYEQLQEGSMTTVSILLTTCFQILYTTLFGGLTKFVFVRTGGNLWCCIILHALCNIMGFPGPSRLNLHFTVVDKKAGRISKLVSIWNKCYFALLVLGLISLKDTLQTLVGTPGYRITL
GRK2 CP1: confirmation of human GRK2 inhibitors displacing RNA aptamer. aptamer displacement, % at 10 µM. bead-bound GRK2, FAM-aptamer displacement, flow cytometry. hit rate 4% among 2,000. shares compounds with GRK2 aptamer HTS;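 active = aptamer displacement above 40%, near three times the noise of non-fluorescent compounds, on plates passing quality checks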;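 also: negative values mostly reflect intrinsic compound fluorescence rather than true enhancement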
Aptamer quench 1: counter-screen for GRK2 aptamer inhibitors: fluorescent aptamer quenchers | shares compounds with GRK2 aptamer HTS | fluorescence change (kMESF span), kMESF (no concentration beside the values) | AID 504521 | 110 tested, under 10 active | Fluorescent RNA aptamer beads, quenching, flow cytometry; stronger effect = higher value;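 active = compounds whose bead fluorescence drops by more than 37 kMESF across the dose range, marking them as dye quenchers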
Aptamer quench SP: counter-screen for GRK2 aptamer inhibitors: fluorescent aptamer quenchers; 2,000 tested, under 10 active; shares compounds with GRK2 aptamer HTS; AID 504580; Carboxyfluorescein RNA aptamer on beads, flow cytometry quenching; stronger effect = lower value; fluorescence response (% of DMSO), % at 10 µM;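 active = compounds that quench the bead-bound fluorescent RNA probe, cutting fluorescence to under half of the solvent control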;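 also: counterscreen run without GRK2 so only probe quenching by compound is measured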
GRK2 CP2: confirmation of human GRK2 inhibitors binding RNA aptamer site; shares compounds with GRK2 aptamer HTS; bead-bound GRK2, FAM-aptamer displacement, flow cytometry; inhibition of aptamer binding, % at 10 µM; 360 tested, under 10 active; AID 504782;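 active = inhibition of aptamer binding above 40%, about triple the noise seen with nonglowing compounds, on plates passing quality control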;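 also: negative values mostly come from compounds that fluoresce themselves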
FAM quench SP: quenches fluorescent RNA aptamer, GRK2 hit artifact; shares compounds with GRK2 aptamer HTS; carboxyfluorescein RNA aptamer beads, flow cytometry quenching; stronger effect = lower value; fluorescence response vs DMSO, % at 10 µM; 360 tested, under 10 active;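 active = response vs DMSO under 50%, meaning signal dropped by over half, treated as fluorescence quencher; inconclusive = no clear call, values can overlap the other calls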;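 also: labelled aptamer on streptavidin beads without GRK2 as a quench counter-screen; 100% = bead fluorescence of DMSO wells and lower means quenching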
Starred values were filed as active, the others as inactive; i = inactive; u = inconclusive; x = no result shown. Sampled rows, rich in hits. Any-hit rate of the full collection: about 4.5%.

SMILES	ALR H2O2 inh	HDAC3 inhib	Efflux pump mplx	GRK2 aptamer HTS	Rtt109 HAT inh	Rce1 inh	GRK2 CP1	Aptamer quench SP	others
O=C(CN1C(=O)NC(Cc2ccccc2)C1=O)Nc1ccccc1F (centres undefined)	x	-1	0	44*	-2	x	x	x	GRK2 CP2=26;FAM quench SP=100
CC1CCN(C(=O)C(Cc2ccccc2)n2cccc2)CC1 (centres undefined)	x	4	0	56*	8	i	3	100
O=C(COc1cccc(C(F)(F)F)c1)NNC(=O)Cn1c(=O)cnc2ccccc21	-44	2	0	3	-3	i	x	x
O=C(Nc1cccc(-c2ccc(N3CCOCC3)nn2)c1)c1ccc(F)cc1F	13	-3	0	0	2	i	7	99
COC(=O)c1ccc(CSc2nnc(C)n2N)o1	-6	-1	4	100*	-6	i	x	x	GRK2 CP2=-1;FAM quench SP=111
Cc1c2cnn(CC(=O)NCCCN3CC(C)CC(C)C3)c(=O)c2c(C)n1Cc1ccccc1Cl (centres undefined)	-5	2	0	0	17	i	x	x
O=C(NN=C1CCCCC1)c1cc(-c2ccccc2)n[nH]1	56	0	0	0	-2	i	x	x
CCOC(=O)c1sc(NC(=O)CSc2nncn2C)nc1C	-7	-1	0	0	-8	i	x	x
CC(=O)c1ccc(N2CCN(C(=O)c3ccc4c(c3)OCO4)CC2)cc1	3	2	0	3	-7	i	x	x
CCOc1ccc(S(=O)(=O)N2CCCCC2)cc1NS(=O)(=O)c1cccs1	-1	10	0	0	0	x	x	x
CSc1nc(N)nc2c1ncn2CC(=O)N1CCN(c2ccccn2)CC1	x	4	0	0	-11	x	x	x
CCN(CCNS(=O)(=O)c1ccc2c(c1)oc(=O)n2C)c1ccccc1	x	7	0	1	4	i	x	x
CN(C(=O)COC(=O)c1cc(S(=O)(=O)N2CCCCC2)ccc1Cl)c1ccccc1	-5	u	0	0	0	x	x	x
O=C1NC(=O)c2cc(NC(=O)C3CCCCC3)ccc21	-8	-4	0	100*	-8	i	-9	99
C=CCn1ccc(=O)nc1SC	x	x	x	x	-2	x	x	x
CSc1ccccc1C(=O)NCCCn1ccnc1	-2	4	0	100*	-5	i	2	94
COc1ccc(-n2c(C)cc(C(=O)CSc3nnc(-c4ccoc4C)n3C)c2C)cc1	-2	12	0	91*	7	i	2	100
CCCCCCSc1ccc([C@@H]2[C@@H]3C(=O)N(C)C(=O)[C@@H]3[C@]3(C(=O)OC)CCCCN23)cc1	8	-1	0	3	-1	x	x	x
O=C(CSc1ccccn1)Nc1nonc1[N+](=O)[O-]	-57	x	1	5	5	i	x	x
Cn1c(=O)[nH]c(=O)c2c1nc(Br)n2CC(O)COc1ccccc1 (centres undefined)	9	5	0	75*	0	i	-4	102
COc1ccc(C(=O)CCN2CCCC(C)C2)cc1 (centres undefined)	8	-2	0	0	1	i	x	x
CCOC(=O)c1sc(NC(=O)CCN2CCC(C)CC2)c(C(=O)OCC)c1C	19	-3	0	0	1	i	x	x
O=C(CSc1nc2ccccc2[nH]1)Nc1nc(-c2cccc(Br)c2)cs1	34	5	0	75*	-5	i	x	x	GRK2 CP2=-10;FAM quench SP=100
COc1cccc([C@@H]2Oc3ccc(OC)cc3C(=O)[C@H]2O)c1	0	-5	x	x	-30	i	x	x
C[C@H](CO)N1C[C@H](C)[C@@H](CN(C)S(=O)(=O)c2ccc(F)cc2)Oc2c(NS(=O)(=O)c3ccc(F)cc3)cccc2C1=O	x	x	0	0	2	x	x	x
SMILES	ALR H2O2 inh	HDAC3 inhib	Efflux pump mplx	GRK2 aptamer HTS	Rtt109 HAT inh	Rce1 inh	GRK2 CP1	Aptamer quench SP	others
COC(=O)COc1coc(CN2CCN(c3cccc(Cl)c3)CC2)cc1=O	3	u	0	0	6	i	x	x
Cc1ccc(-c2nc(CS(=O)(=O)CC(=O)N3CCCCCC3)c(C)o2)cc1	95*	1	0	73*	3	i	-4	103
O=C(/C=C/c1ccccc1)Nn1c(-c2cccs2)nc2ccccc2c1=O	-8	3	0	0	-5	i	x	x
Cc1ccccc1-c1cc(C(=O)NCc2cccc(Br)c2)nn1CC1CC(c2cccc([N+](=O)[O-])c2)=NO1 (centres undefined)	3	1	0	4	0	x	x	x
CCCC(C)c1nnc(NC(=O)C2CC(=O)N(CCc3ccc(F)cc3)C2)s1 (centres undefined)	x	11	0	0	0	i	x	x
N[C@@H](C(=O)N[C@@H]1C(=O)N2C(C(=O)O)=C(Cl)CS[C@H]12)c1ccccc1	-34	-8	0	0	0	i	x	x
CCOc1cc(C2CC(=O)N3CN(C4CCCCC4)CSC3=C2C#N)ccc1O (centres undefined)	-3	u	0	1	-1	i	x	x
CCCOC(=O)c1cc(-c2ccc(/C=C3/C(=O)N(C)C(=O)C(C#N)=C3C)o2)ccc1Cl	-12	7	0	52*	19	x	0	96
O=C(Cc1cccs1)NCc1cccc(Br)c1	-1	-7	0	55*	9	i	2	102
COc1ccc(S(=O)(=O)Nc2ccc(OCC(=O)O)cc2)c2ccccc12	-6	-6	0	4	-1	i	x	x
Cc1c(NC(=O)c2n[nH]c(=O)c3ccccc23)c(=O)n(-c2ccccc2)n1C	-4	0	0	81*	-3	i	-1	109
O=C(/C=C/c1ccc(Br)o1)OCc1nc2ccsc2c(=O)[nH]1	-15	-4	0	88*	-6	i	16	99
